# How the values were obtained:
# [1] = biological target: T1, Ephrin type-A receptor 3 (Homo sapiens) (UniProt P29320); settings: at 10 µM
# T1 sequence (whole entry): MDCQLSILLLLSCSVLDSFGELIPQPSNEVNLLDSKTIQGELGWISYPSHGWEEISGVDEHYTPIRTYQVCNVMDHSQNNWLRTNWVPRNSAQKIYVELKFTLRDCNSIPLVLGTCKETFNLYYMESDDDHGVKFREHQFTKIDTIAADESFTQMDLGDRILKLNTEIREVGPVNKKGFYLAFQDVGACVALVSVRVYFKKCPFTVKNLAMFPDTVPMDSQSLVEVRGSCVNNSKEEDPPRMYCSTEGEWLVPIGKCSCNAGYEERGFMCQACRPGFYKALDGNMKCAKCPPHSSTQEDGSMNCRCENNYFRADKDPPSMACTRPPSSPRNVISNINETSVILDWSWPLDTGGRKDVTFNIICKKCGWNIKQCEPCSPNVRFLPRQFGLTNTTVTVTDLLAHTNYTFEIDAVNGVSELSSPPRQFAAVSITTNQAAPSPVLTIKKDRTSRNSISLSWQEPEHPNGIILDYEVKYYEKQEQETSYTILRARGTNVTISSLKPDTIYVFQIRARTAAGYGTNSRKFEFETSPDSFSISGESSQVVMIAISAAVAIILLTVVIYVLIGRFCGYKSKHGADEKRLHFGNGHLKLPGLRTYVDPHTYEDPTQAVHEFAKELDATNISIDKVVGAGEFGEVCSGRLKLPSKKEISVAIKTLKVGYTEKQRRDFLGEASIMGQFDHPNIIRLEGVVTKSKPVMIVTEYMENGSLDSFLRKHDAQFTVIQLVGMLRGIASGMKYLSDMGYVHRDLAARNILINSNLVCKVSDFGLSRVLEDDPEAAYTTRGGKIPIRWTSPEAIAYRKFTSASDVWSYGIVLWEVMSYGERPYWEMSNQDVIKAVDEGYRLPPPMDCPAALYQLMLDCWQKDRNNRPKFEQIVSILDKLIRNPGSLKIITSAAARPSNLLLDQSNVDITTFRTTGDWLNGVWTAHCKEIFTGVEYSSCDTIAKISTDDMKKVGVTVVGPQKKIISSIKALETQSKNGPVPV
# [2] = biological target: Ephrin type-A receptor 4 (Homo sapiens) (UniProt P54764); settings: at 10 µM
# Chain of Ephrin type-A receptor 4 (Homo sapiens) (P54764 whole entry): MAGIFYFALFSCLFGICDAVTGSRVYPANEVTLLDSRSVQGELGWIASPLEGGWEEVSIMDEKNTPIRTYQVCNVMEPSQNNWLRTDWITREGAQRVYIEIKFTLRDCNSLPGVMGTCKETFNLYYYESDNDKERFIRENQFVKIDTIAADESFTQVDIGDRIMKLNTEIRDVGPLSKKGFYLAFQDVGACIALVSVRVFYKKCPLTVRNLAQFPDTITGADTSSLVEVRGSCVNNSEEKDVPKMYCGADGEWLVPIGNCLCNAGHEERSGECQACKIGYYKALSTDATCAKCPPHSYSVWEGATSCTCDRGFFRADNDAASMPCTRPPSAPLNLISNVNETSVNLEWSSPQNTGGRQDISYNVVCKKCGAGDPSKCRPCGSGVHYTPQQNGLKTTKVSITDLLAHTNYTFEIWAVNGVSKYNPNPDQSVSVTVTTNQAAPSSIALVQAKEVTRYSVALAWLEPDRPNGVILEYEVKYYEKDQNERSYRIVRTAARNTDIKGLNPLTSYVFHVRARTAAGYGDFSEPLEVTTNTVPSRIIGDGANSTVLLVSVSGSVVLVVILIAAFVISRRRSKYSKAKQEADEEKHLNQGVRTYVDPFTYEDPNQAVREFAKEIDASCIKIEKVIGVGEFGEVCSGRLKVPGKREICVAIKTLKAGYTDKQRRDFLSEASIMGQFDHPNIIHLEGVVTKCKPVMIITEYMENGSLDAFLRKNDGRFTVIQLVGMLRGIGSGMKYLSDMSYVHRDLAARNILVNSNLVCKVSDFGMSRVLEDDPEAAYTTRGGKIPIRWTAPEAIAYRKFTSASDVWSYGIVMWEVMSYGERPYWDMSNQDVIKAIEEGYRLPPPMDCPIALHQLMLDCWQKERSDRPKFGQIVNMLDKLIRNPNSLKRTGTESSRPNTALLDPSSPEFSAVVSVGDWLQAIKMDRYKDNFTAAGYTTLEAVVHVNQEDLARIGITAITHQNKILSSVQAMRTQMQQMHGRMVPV
# [3] = biological target: Ephrin type-A receptor 5 (Homo sapiens) (UniProt P54756); settings: at 1 µM
# Chain of Ephrin type-A receptor 5 (Homo sapiens) (P54756 whole entry): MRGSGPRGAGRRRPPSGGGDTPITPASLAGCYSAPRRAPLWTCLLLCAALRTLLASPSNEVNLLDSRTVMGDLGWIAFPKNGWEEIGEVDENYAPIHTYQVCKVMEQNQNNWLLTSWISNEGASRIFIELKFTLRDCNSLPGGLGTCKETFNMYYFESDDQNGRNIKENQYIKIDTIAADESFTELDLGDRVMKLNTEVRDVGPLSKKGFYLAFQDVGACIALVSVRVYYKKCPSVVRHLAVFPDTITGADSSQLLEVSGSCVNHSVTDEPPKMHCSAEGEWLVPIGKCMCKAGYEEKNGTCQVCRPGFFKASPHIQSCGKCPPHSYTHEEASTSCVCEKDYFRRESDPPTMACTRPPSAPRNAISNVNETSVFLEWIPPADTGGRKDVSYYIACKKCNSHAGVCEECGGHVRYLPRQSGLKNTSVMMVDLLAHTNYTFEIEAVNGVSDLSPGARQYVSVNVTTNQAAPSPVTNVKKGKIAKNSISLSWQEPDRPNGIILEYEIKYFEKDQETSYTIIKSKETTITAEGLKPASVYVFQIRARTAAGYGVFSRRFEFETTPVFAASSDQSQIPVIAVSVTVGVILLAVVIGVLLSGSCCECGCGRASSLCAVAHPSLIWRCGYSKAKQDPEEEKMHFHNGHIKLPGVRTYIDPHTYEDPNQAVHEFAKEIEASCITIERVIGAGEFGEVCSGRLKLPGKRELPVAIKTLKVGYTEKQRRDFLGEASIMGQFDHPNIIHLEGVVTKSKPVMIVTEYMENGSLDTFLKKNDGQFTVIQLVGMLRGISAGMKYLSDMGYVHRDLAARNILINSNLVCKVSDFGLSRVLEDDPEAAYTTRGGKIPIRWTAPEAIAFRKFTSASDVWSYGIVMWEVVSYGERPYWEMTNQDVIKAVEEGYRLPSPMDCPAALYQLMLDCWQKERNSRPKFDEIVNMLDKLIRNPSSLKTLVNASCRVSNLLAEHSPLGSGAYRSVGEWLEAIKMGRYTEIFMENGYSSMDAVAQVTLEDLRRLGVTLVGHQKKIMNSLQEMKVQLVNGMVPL
# [4] = biological target: Ephrin type-A receptor 5 (Homo sapiens) (UniProt P54756); settings: at 10 µM
# [5] = biological target: Ephrin type-A receptor 7 (Homo sapiens) (UniProt Q15375); settings: at 1 µM
# Chain of Ephrin type-A receptor 7 (Homo sapiens) (Q15375 28-998 limits assumed): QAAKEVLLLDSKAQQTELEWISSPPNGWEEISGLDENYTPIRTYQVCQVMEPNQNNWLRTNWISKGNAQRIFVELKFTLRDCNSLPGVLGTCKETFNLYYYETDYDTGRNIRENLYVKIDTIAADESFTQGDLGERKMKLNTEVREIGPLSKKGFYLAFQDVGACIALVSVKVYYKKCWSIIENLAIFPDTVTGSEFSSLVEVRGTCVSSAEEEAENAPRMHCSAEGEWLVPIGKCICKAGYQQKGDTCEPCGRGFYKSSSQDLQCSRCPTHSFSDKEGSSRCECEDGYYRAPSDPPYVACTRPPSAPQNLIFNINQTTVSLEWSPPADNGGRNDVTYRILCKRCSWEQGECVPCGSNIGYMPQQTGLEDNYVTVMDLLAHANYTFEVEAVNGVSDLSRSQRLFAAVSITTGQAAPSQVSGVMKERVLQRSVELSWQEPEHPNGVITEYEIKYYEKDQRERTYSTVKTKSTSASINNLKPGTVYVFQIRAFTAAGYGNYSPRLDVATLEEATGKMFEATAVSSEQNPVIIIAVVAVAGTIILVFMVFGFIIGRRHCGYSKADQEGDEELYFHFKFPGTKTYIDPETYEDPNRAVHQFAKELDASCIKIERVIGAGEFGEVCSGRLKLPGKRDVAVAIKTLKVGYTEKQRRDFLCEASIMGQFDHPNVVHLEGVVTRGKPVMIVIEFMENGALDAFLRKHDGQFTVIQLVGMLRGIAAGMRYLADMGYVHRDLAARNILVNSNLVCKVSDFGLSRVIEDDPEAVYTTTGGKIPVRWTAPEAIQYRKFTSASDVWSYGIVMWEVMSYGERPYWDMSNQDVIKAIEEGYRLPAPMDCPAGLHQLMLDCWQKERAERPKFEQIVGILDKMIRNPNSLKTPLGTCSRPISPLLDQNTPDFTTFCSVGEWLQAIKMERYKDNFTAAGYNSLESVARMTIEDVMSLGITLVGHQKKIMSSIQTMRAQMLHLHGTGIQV
# [6] = biological target: Ephrin type-A receptor 7 (Homo sapiens) (UniProt Q15375); settings: at 10 µM
# [7] = biological target: T2, Ephrin type-A receptor 8 (Homo sapiens) (UniProt P29322); settings: at 1 µM
# T2 sequence (whole entry): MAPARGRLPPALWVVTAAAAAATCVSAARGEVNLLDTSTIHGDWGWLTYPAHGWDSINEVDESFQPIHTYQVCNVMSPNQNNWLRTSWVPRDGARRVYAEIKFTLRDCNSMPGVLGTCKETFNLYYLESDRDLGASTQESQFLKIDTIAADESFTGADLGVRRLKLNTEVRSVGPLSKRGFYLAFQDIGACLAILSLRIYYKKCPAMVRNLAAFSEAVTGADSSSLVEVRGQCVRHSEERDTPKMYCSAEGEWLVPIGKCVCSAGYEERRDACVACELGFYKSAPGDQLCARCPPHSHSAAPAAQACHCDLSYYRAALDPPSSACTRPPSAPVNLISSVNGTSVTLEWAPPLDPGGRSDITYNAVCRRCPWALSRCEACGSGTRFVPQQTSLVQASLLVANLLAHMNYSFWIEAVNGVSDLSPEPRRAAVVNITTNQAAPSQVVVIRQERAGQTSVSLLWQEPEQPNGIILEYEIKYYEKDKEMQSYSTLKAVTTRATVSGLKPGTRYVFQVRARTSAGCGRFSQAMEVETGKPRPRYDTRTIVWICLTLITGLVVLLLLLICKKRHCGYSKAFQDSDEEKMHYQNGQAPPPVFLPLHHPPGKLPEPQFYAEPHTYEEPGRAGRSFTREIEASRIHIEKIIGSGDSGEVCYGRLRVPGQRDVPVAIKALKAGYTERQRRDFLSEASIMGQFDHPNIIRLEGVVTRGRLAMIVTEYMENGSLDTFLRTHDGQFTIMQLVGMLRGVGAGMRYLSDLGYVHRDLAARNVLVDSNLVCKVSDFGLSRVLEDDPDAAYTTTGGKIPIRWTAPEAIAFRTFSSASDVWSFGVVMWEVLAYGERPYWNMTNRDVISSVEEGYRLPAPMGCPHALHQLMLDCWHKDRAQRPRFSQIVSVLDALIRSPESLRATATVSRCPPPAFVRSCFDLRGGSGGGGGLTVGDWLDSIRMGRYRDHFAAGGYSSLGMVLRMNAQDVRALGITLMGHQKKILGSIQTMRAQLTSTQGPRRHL
# [8] = biological target: T2, Ephrin type-A receptor 8 (Homo sapiens); settings: at 10 µM
# [9] = biological target: T3, Ephrin type-B receptor 1 (Homo sapiens) (UniProt P54762); settings: at 10 µM
# T3 sequence (whole entry): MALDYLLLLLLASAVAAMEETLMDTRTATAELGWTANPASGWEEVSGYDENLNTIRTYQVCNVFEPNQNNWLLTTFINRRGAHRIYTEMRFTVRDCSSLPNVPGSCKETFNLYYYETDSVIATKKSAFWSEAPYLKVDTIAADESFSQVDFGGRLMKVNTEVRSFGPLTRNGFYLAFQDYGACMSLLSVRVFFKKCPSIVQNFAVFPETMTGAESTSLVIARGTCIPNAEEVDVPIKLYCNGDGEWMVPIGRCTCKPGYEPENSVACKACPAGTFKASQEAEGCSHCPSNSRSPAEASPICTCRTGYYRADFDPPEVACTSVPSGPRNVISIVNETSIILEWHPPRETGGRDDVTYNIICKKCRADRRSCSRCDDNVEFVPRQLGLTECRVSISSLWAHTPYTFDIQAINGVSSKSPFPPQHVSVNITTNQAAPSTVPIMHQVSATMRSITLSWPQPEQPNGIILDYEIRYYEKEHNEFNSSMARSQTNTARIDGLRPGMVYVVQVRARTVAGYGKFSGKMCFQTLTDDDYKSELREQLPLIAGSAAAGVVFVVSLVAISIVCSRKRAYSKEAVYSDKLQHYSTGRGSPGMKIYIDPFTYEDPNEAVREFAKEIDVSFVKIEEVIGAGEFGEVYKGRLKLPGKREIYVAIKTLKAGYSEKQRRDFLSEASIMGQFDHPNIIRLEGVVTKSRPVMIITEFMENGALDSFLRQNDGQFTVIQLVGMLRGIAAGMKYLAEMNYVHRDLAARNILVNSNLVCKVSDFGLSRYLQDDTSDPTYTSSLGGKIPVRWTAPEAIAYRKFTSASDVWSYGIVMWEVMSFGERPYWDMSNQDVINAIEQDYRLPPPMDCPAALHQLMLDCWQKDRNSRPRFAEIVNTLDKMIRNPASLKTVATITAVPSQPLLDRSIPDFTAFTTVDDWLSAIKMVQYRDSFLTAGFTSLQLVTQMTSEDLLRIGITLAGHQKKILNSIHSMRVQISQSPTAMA
# [10] = biological target: T4, Ephrin type-B receptor 2 (Homo sapiens) (UniProt P29323); settings: at 1 µM
# T4 sequence (whole entry): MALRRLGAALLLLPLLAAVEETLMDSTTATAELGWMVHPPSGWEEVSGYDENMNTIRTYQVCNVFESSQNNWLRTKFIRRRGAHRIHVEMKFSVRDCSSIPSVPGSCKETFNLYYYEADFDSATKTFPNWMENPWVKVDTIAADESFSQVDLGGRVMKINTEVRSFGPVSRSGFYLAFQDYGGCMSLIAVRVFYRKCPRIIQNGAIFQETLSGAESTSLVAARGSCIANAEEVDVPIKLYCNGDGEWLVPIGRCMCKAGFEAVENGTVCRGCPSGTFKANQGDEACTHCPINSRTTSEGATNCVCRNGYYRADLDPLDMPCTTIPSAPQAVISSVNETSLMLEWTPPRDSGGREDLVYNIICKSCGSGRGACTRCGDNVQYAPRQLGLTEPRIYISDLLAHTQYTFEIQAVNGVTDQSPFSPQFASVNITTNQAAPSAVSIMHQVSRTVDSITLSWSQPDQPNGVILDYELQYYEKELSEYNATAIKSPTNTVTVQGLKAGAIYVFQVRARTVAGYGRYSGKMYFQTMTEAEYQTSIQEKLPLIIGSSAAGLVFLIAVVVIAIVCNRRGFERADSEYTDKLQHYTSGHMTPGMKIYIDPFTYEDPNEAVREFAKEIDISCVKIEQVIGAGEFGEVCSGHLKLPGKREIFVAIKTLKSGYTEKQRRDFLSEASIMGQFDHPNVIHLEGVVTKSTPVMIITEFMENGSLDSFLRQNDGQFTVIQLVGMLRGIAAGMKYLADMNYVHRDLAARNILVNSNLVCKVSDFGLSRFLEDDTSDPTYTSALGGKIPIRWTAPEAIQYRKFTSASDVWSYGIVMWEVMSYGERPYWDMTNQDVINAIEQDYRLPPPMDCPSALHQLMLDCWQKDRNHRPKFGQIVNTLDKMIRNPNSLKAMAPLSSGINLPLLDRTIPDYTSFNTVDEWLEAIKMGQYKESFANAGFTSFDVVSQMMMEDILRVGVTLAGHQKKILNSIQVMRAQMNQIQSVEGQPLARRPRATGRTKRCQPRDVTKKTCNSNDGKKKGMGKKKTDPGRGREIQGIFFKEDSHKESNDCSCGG
# [11] = biological target: T4, Ephrin type-B receptor 2 (Homo sapiens); settings: at 10 µM
# [12] = biological target: T5, Ephrin type-B receptor 3 (Homo sapiens) (UniProt P54753); settings: at 1 µM
# T5 sequence (whole entry): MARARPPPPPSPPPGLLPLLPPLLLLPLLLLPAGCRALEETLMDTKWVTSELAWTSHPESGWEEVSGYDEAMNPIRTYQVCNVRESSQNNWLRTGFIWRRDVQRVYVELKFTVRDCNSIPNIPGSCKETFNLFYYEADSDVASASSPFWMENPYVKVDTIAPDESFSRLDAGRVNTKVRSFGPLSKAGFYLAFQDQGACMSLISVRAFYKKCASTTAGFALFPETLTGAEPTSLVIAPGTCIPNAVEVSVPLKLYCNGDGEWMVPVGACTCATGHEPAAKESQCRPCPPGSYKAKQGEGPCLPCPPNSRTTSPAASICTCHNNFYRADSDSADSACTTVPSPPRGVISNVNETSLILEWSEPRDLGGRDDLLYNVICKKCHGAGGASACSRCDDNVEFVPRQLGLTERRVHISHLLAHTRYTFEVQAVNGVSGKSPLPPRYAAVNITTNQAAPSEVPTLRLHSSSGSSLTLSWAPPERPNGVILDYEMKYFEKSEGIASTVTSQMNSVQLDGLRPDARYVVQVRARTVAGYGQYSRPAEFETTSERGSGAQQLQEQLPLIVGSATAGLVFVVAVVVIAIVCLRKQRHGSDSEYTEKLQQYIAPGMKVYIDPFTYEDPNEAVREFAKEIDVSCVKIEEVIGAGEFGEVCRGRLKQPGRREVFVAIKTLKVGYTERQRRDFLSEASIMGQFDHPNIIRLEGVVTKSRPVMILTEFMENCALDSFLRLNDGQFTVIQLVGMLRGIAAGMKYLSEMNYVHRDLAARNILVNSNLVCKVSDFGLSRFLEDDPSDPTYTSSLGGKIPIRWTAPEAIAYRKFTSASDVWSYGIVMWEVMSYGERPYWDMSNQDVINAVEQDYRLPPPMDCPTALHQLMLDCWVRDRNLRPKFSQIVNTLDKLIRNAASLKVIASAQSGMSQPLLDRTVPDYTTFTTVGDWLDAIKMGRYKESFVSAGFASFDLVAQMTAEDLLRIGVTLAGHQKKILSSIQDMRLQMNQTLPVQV
# [13] = biological target: T5, Ephrin type-B receptor 3 (Homo sapiens); settings: at 10 µM
# [14] = biological target: T6, Ephrin type-B receptor 4 (Homo sapiens) (UniProt P54760); settings: at 1 µM
# T6 sequence (whole entry): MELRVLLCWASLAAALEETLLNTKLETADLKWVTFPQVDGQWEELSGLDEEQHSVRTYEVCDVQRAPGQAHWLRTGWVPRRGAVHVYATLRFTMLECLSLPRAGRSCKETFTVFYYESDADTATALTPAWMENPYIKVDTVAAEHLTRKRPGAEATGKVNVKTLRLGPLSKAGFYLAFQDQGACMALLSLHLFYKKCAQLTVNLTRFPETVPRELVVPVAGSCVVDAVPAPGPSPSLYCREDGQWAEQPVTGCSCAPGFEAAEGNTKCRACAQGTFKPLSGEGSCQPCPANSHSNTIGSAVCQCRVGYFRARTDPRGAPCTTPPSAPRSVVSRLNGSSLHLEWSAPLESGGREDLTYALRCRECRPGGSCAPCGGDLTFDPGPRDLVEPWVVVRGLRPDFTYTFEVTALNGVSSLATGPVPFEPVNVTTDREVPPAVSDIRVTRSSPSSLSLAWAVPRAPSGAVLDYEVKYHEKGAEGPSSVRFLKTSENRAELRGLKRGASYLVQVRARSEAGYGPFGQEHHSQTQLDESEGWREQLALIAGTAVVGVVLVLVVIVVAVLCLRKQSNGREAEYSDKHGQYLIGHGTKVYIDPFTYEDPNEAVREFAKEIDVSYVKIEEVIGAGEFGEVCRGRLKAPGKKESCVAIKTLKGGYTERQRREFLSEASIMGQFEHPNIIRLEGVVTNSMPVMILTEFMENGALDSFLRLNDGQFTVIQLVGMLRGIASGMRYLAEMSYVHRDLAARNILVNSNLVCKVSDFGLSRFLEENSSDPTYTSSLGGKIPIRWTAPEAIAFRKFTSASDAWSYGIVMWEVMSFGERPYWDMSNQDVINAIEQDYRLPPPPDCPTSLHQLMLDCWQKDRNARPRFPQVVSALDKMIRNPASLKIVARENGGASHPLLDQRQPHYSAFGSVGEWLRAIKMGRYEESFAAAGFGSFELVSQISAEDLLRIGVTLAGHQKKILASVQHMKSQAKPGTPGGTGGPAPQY
# [15] = biological target: T6, Ephrin type-B receptor 4 (Homo sapiens); settings: at 10 µM
# [16] = biological target: Receptor tyrosine-protein kinase erbB-4 (Homo sapiens) (UniProt Q15303); settings: at 1 µM
# Chain of Receptor tyrosine-protein kinase erbB-4 (Homo sapiens) (Q15303 whole entry): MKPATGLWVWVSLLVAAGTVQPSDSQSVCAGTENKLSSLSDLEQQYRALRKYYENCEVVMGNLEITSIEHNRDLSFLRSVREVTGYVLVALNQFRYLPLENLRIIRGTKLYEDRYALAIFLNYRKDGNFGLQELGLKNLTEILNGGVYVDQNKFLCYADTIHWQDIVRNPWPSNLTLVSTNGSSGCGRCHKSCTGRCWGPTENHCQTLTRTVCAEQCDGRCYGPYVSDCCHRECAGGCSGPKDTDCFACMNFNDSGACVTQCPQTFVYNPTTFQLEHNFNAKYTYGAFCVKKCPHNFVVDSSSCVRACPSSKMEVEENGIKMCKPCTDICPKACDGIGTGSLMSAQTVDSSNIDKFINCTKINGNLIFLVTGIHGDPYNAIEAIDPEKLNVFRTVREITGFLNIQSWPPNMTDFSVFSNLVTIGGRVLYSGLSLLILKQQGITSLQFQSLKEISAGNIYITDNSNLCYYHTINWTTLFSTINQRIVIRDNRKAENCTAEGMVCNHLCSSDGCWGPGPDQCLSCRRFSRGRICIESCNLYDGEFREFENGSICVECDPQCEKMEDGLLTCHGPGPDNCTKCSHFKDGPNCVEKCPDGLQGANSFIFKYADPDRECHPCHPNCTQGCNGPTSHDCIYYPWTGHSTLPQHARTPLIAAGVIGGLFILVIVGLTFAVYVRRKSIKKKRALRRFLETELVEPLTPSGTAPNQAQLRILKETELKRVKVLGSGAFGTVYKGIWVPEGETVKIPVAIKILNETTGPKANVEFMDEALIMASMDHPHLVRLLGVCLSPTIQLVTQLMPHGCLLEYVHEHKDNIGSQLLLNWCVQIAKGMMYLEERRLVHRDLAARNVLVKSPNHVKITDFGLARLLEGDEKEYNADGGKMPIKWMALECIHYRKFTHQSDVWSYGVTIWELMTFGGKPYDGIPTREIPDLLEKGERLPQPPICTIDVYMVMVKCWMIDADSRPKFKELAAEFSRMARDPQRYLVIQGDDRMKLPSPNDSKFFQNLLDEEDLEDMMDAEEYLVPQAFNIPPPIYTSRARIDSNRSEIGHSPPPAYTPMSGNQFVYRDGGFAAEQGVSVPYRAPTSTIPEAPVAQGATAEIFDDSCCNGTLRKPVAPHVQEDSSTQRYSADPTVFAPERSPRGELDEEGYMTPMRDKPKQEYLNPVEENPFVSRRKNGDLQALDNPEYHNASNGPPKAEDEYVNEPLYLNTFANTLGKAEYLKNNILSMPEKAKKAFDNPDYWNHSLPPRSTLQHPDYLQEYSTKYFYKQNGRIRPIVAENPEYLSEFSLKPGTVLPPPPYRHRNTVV
# [17] = biological target: Receptor tyrosine-protein kinase erbB-4 (Homo sapiens) (UniProt Q15303); settings: at 10 µM
# [18] = biological target: Focal adhesion kinase 1 (Homo sapiens) (UniProt Q05397); settings: at 1 µM
compound,measurement,setting,value
CN(C)CCCn1cc(C2=C(c3c[nH]c4ccccc34)C(=O)NC2=O)c2ccccc21,residual activity,[1],82%
same,residual activity,[2],82%
same,residual activity,[3],123%
same,residual activity,[4],103%
same,residual activity,[5],108%
same,residual activity,[6],87%
same,residual activity,[7],120%
same,residual activity,[8],106%
same,residual activity,[9],59%
same,residual activity,[10],119%
same,residual activity,[11],113%
same,residual activity,[12],108% (inactive)
same,residual activity,[13],110%
same,residual activity,[14],124%
same,residual activity,[15],118%
same,residual activity,[16],113%
same,residual activity,[17],86%
same,residual activity,[18],133%

# From ChEMBL document CHEMBL2218924, “A broad activity screen in support of a chemogenomic map for kinase signalling research and drug discovery” (Biochem J, 2013)
